Consider 97 compounds from PubChem BioAssay AID777 (Sanford-Burnham Center for Chemical Genomics, 2007).

Broadly, the inhibition is the change of the read-out against control, counted positive when it falls.

Screen size: about 96,000 compounds; about 19,000 (20%) were called active. These entries were drawn from the full list. A number with no mark means an inactive call.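 How the source made its calls: active means blocking of liver enzyme CYP2C9 beyond about 50% at 5 µM (limit read from the data); inactive means the rest.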

The target in this assay is Cytochrome P450 2C9 (Homo sapiens) (UniProt P11712). Description: blockers of cytochrome P450 2C9 activity – biochemical, luminescence, ADME assay, primary screen (AID 777). As to conditions: CYP2C9 Supersomes, luciferin-H conversion, at 5 µM, active compounds read high.
Cytochrome P450 2C9 (Homo sapiens), sequence (P11712 whole entry, looked up): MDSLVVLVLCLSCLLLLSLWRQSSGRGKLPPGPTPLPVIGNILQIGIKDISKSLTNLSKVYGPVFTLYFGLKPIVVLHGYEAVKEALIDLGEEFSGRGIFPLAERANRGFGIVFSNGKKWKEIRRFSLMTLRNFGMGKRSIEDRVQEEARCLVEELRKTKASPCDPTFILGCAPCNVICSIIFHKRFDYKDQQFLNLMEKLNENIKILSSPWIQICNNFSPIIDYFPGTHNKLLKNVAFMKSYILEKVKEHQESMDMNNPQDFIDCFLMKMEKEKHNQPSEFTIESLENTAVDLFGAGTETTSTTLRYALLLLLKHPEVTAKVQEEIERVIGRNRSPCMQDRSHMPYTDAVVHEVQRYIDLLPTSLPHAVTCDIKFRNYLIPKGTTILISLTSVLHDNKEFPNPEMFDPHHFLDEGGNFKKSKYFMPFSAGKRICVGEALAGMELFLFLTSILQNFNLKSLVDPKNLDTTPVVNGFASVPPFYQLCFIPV
Take `Cc1cccc(OCc2nnc(SCC(=O)N3CCN(C(=O)c4ccco4)CC3)n2C)c1C`: the inhibition was 5.9%.

For the compound `Cc1cc(C)nc(NC(=O)Nc2ccccc2C(F)(F)F)n1`, the inhibition is -193%.

For `O=C(Cn1c(=S)nc2ccccn21)N1CCc2ccccc2C1`, the inhibition is 4.1%.

In the case of `CCOC(=O)CSc1ncc(-c2cccc(Cl)c2)cn1`, the inhibition is 14.2%.

On to `Cc1cccc(C)c1NC(=O)c1ccc(CN2CCc3ccccc3C2)cc1`, for which the inhibition was -5.8%.

Regarding `CC(=O)Cc1nsc(NC(=O)c2csc3c2CCCC3)n1`, the inhibition was 30%.

Take `COc1ccc(C)cc1NC(=O)CSc1nc(SC)ns1`: the inhibition is -3.2%.

Regarding `COc1ccc(CN(C(=O)c2cccs2)c2nccs2)cc1OC`, the inhibition was 99% (active).

As for `CC(C)(C)NC(=O)c1cc(NC(=O)c2ccco2)cc(NC(=O)c2ccco2)c1`, the inhibition is 64.8% (active).

For `COc1ccc(/C=N/Nc2nc3ccccc3o2)cc1OC`, the inhibition is -48.5%.

Turning to `CCOC(=O)c1c(C)[nH]c(C)c1C(=O)CSc1nc(N)cc(N)n1`, the inhibition is -35.6%.

As for `Cc1ccc(-c2ccc(=O)n(CC(=O)NCCCN3CCCCC3)n2)cc1`, the inhibition is 14%.

With `CCOC(=O)N1CCC(NC(=O)COc2cc(=O)n(C)c3ccccc23)CC1`, the inhibition was -30.2%.

Consider `COc1ccc(C)cc1N(C)C(=O)c1coc(=O)c2ccccc12`, for which the inhibition was 33.1%.

With `COc1cnc(SCc2ccc(Cl)c(Cl)c2)nc1Cl`, the inhibition was 16.5%.

For the compound `O=C(c1ccco1)N(Cc1nc2ccccc2c(=O)[nH]1)C1CCCC1`, the inhibition is -20.5%.

`Cc1ccc(NC(=O)c2cc(-c3ccc(C)o3)nc3ccccc23)nc1`: the inhibition was 3.2%.

Regarding `Cc1ccc(CS(=O)(=O)CCC(=O)NC2CC2)cc1`, the inhibition was -3.7%.

For `O=C(Nc1ccc2c(c1)OCCO2)c1ccncc1`, the inhibition is 46.2%.

Take `Cn1c(=O)c2c(SCC(=O)N3CCOCC3)nc(C3CC3)nc2n(C)c1=O`: the inhibition is 8.1%.

With `O=C1CCc2cc(S(=O)(=O)N3CCC(C(=O)NCc4ccccc4Cl)CC3)ccc2N1`, the inhibition is 24.7%.

Regarding `COc1ccc(-n2nnc3c(=O)n(CC(=O)N4CCC(Cc5ccccc5)CC4)cnc32)cc1`, the inhibition was 17.9%.

On to `Cc1cccc2cc(C#N)c(N3CCCC3)nc12`, for which the inhibition was -2.2%.

Turning to `Cc1noc(C)c1S(=O)(=O)N(CC(=O)Nc1ccc2c(c1)OCCO2)c1ccc(C(C)C)cc1`, the inhibition was 72.5% (active).

Regarding `COc1cccc(-n2cc3c(c2-c2ccccc2)c(=O)n(C)c(=O)n3C)c1`, the inhibition was 64.6% (active).

As for `CCOC(=O)c1c(-n2cnnn2)sc(C)c1C`, the inhibition was 10.3%.

`COc1ccc(S(=O)(=O)N2CCCC(C(=O)N3CCN(C)CC3)C2)cc1C` (configuration not stated): the inhibition was -24%.

As to `CCCOn1c(-n2nc(C)cc2C)nc2ccccc2c1=O`, the inhibition was 11.3%.

Consider `CCn1c(=N)n(CC(=O)c2cccc(OC)c2)c2ccccc21`, for which the inhibition is -13.2%.

As for `COC(=O)c1ccc2c(c1)S(=O)(=O)NC(=NCCCN1CCOCC1)S2`, the inhibition is 11.4%.

As for `COc1ccc(C(=O)Nc2nc(-c3ccc(S(=O)(=O)N4CCOCC4)cc3)cs2)cc1`, the inhibition was 62.5% (active).

Regarding `CN1CCN(c2ccc([N+](=O)[O-])c(Sc3nc4ccccc4[nH]3)c2)CC1`, the inhibition is 52.2% (active).

As to `N#CC1=C(N)N(c2ccc(F)cc2)C(=O)C1`, the inhibition is -13.8%.

Turning to `Cc1ccc(C(=O)NCC2CCCO2)o1` (configuration not stated), the inhibition was 2.8%.

`Cc1ccc(OCCCC(=O)Nc2ccc(N3CCOCC3)cc2)cc1`: the inhibition was 15.2%.

On to `COc1ccc(-n2nnnc2SCC(=O)Nc2ccccc2)cc1`, for which the inhibition was -7.3%.

For `COc1ccc([N+](=O)[O-])cc1C1NN=C(c2cccc3ccccc23)S1` (configuration not stated), the inhibition was -70.8%.

Consider `COC(=O)Cc1nc2ccccc2[nH]1`, for which the inhibition was 7.9%.

For the compound `CCN1CCCC1CNC(=O)Cn1cnc2ccc(S(=O)(=O)N3CCC(C)CC3)cc2c1=O` (configuration not stated), the inhibition was 7.3%.

`COC(=O)c1sccc1N/N=C(\C)c1ccc(F)c(Cl)c1`: the inhibition was 9.3%.

Turning to `CCN(CC)C(=O)CSc1nnc(-c2ccc(S(=O)(=O)NCc3ccccc3Cl)cc2)o1`, the inhibition is 25.8%.

Consider `C=CCn1c(SCC(=O)c2c(N)n(C)c(=O)n(C)c2=O)nc2sc(CC)cc2c1=O`, for which the inhibition was 38.3%.

As for `Cc1cccc(NC(=O)CSc2nnc(CCCCCNC(=O)OC(C)(C)C)o2)c1C`, the inhibition is 67.6% (active).

Take `CC(CN1CCCCC1)OC(=O)c1ccccc1Cl` (configuration not stated): the inhibition was 9.2%.

Turning to `Fc1ccc(-c2nnc(CSc3nnc(-c4ccc5c(c4)OCO5)o3)o2)cc1`, the inhibition is -13.3%.

As for `O=c1cc(CN2CCN(c3cccc(Cl)c3)CC2)c2cc3c(cc2o1)CCCC3`, the inhibition was 58.6% (active).

Turning to `CCN(CC)C(=O)CSc1nnc(-c2cnccn2)n1-c1ccc(C)cc1`, the inhibition is 8.8%.

On to `COc1cccc(C(=O)c2cc3ccc(O)cc3oc2=O)c1`, for which the inhibition is 92.8% (active).

In the case of `COCCCn1c(Cc2csc(Nc3cccc(Cl)c3)n2)nnc1SCC(=O)OC1CCCCC1`, the inhibition is 44.3%.

For `CCCN(Cc1cc2cccc(C)c2[nH]c1=O)S(C)(=O)=O`, the inhibition is 36.4%.

In the case of `Cc1cccc(S(=O)(=O)CC(=O)Nc2nc(-c3ccccc3)cs2)c1`, the inhibition is 91.4% (active).

For `O=C(O)COc1nsnc1N1CCOCC1`, the inhibition is -22.9%.

Turning to `CC(=O)N1CCN(C(=O)Nc2cccc(C(F)(F)F)c2)CC1`, the inhibition was 4.5%.

As for `CC1CCCN(Cc2nc3c(c(=O)n(C)c(=O)n3C)n2CC(=O)c2ccccc2)C1` (configuration not stated), the inhibition was 11.2%.

In the case of `CC1(C)CC(=O)C(C=NCCC2=CCCCC2)=C(O)C1`, the inhibition was 0.7%.

Turning to `O=C(c1ccc(Cl)c(Cl)c1)N1CCCC1`, the inhibition is 7%.

Take `COc1ccc(N(CC(=O)NC(C)(C)C)C(=O)c2ccco2)cc1`: the inhibition is 9.6%.

Take `CNC(=O)Nc1cc(C(C)(C)C)no1`: the inhibition is 7.8%.

`COc1ccc(N2CC(C)Cn3c2nc2c3c(=O)n(Cc3ccccc3F)c(=O)n2C)c(OC)c1` (configuration not stated): the inhibition is -4.7%.

On to `COc1ccc(OC)c(C(c2nnnn2C(C)(C)C)N2CCc3ccccc3C2)c1` (configuration not stated), for which the inhibition was 98.9% (active).

Take `FC(F)Oc1ccccc1C1CC(c2ccc(Br)s2)Nc2ncnn21` (configuration not stated): the inhibition is 91.4% (active).

For `O=C1CC(c2cccc(Br)c2)C2=C(CCCC2=O)N1` (configuration not stated), the inhibition was 10.3%.

Consider `CC(CC(=O)Nc1cc(C(F)(F)F)ccc1Cl)c1ccccc1` (configuration not stated), for which the inhibition is -141%.

Take `Cc1cc(C)c(NC(=O)CS(=O)CC(=O)Nc2cccnc2)c(C)c1` (configuration not stated): the inhibition is 22.7%.

Consider `O=c1[nH]c(-c2cccs2)nc2ccccc12`, for which the inhibition was 3.1%.

In the case of `Cc1cccc(N2C(=O)C3C(c4ccccc4)OC4(C(=O)c5ccccc5C4=O)C3C2=O)c1` (configuration not stated), the inhibition is -8.4%.

For `CCc1cc2c(=O)c(-c3ccon3)c(N)oc2cc1OC`, the inhibition is 0.5%.

For `N#CC1=C(N)C(C#N)(C#N)[C@H](c2ccsc2)[C@H]2COCC=C12`, the inhibition was 61.4% (active).

Take `O=C(NCc1ccccn1)c1cc(-c2ccccc2Cl)on1`: the inhibition was -163%.

As for `Cc1cnc(NC(=O)CSc2c(Cl)cccc2Cl)s1`, the inhibition was 1.4%.

In the case of `CC1=NN(c2cccc(Cl)c2)C(=O)C12CC(C)=C(C)CS2` (configuration not stated), the inhibition was 74.8% (active).

With `CCOC(=O)Cn1c(=O)oc2cc(S(=O)(=O)NCC3CCCO3)ccc21` (configuration not stated), the inhibition was 11.7%.

As for `Cc1ccc2[nH]c3c(=O)n(Cc4ccccn4)cnc3c2c1`, the inhibition is 2.1%.

For the compound `CCOC(=O)c1sc(=S)n(-c2cccc(OC)c2)c1N`, the inhibition is -20.4%.

On to `Cc1cccc(N2CC(C)Cn3c2nc2c3c(=O)n(CC(=O)OCc3ccccc3)c(=O)n2C)c1` (configuration not stated), for which the inhibition was 86.9% (active).

Consider `CC(C)(C)NC(=O)NC(=O)COC(=O)Cn1c(C(F)(F)F)nc2ccccc21`, for which the inhibition is 43.9%.

Turning to `CCOC1CS(=O)(=O)CC1OCC` (configuration not stated), the inhibition is -5.4%.

`CCn1c(CSc2ncccn2)nnc1SCC(=O)N1c2ccccc2CC1C` (configuration not stated): the inhibition is -1.7%.

On to `CCOc1ccccc1NC(=O)C12CC3CC(C1)CC(c1ccc(C)cc1)(C3)C2`, for which the inhibition was -16%.

Regarding `COCCN1Cc2cccc(C(=O)Nc3ccccc3OC)c2C1=O`, the inhibition was 34.5%.

`COc1ccccc1Cn1c(=S)[nH]c2cc(C(=O)N3CCN(C)CC3)ccc2c1=O`: the inhibition is -2.6%.

For `O=C1CSC2=NCN(c3ccccc3)CN12`, the inhibition was 26.1%.

With `O=C(CSc1ccc(/C=N/NC(=O)c2cccc(F)c2)o1)Nc1ccccc1`, the inhibition was 80.3% (active).

On to `COc1cc(C(=O)Nc2oc(-c3ccccc3)c(-c3ccccc3)c2C#N)cc(OC)c1OC`, for which the inhibition is 43.6%.

Regarding `O=c1cc(-c2ccccc2)nc(N2CCCCC2)[nH]1`, the inhibition is -5.8%.

Regarding `COc1cccc(-c2cc3nc4c(c(N5CCC6(CC5)OCCO6)n3n2)CCCC4)c1`, the inhibition was 49.8%.

On to `COCCCNC(=O)CN1CCN(Cc2ccccc2Cl)C1=O`, for which the inhibition is -16.9%.

On to `Cc1ccccc1C(=O)NCCN=C1NS(=O)(=O)c2ccccc21`, for which the inhibition is 7.9%.

With `CCOC(=O)C1CCN(C(=O)C2CCN(S(=O)(=O)c3c(C)noc3C)CC2)CC1`, the inhibition is 10.2%.

As for `COc1cc(/C=N\NC(=O)CNC(=O)c2cccc([N+](=O)[O-])c2)ccc1O`, the inhibition was -11.8%.

For the compound `Cc1ccc(-c2noc(CSc3nnnn3-c3ccccc3)n2)cc1`, the inhibition is 85.5% (active).

Turning to `CC(C)CCSc1ncnc2c1oc1nc3c(cc12)COC(C)(C)C3`, the inhibition was 55.7% (active).

Regarding `CCC(C)(C)c1ccc(Oc2ccc(NC(=O)COC(=O)C3=COCCO3)cc2)cc1`, the inhibition is 76.1% (active).

As for `O=C1OC(c2ccc(Cl)cc2)=N/C1=C\c1cccnc1`, the inhibition was 18.2%.

Turning to `CN1/C(=C\C(=O)c2oc3ccccc3c2N)C(C)(C)c2ccccc21`, the inhibition was 47.6%.

On to `CCCCn1c(=S)[nH]c2ncccc2c1=O`, for which the inhibition is 13.8%.

Take `COc1ccc(NS(=O)(=O)c2ccc(NC(=O)C(C)(C(F)(F)F)C(F)(F)F)cc2)nn1`: the inhibition is 12.4%.
